# Data reported in PubChem BioAssay (EPA / NIEHS).
# Results filed as inconclusive are left out. Active and inactive are the calls of the source. Rule for the calls: active = hit-call score of the fitted dose curve at least 0.9, where 1 is the maximum; inconclusive = response in the unintended direction; inactive = score below 0.9.
# Key:
# [1] = biological target: Peroxisome proliferator-activated receptor gamma (Homo sapiens) (UniProt P37231); assay: ATG_PPARg_TRANS: Attagene TRANS-FACTORIAL HepG2 Assay for human Peroxisome Proliferator-activated Receptor-gamma (PPARg) (AID 2283007)
# In short: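 Gain-of-signal endpoint relative to DMSO, derived from reporter mRNA levels quantified by RT-PCR and capillary electrophoresis. Cells were HepG2 transiently expressing a chimeric NR-Gal4 construct with GAL4-UAS reporters, exposed to chemicals for 24 h.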
# [2] = biological target: Nuclear receptor subfamily 1 group I member 2 (Homo sapiens) (UniProt O75469); assay: ATG_PXR_TRANS: Attagene TRANS-FACTORIAL HepG2 Assay for human Pregnane X Receptor (PXR) (AID 2283008)
# In short: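 Transient HepG2 transfectants carrying multiplexed reporter transcription units; PXR activity read through a Gal4 chimera. 24 h exposure. RT-PCR/CE fluorescence; upward curve fit referenced to DMSO.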
# [3] = biological target: human Retinoic Acid Receptor gamma (RARg), RARG (gene 5916) (UniProt P13631); assay: ATG_RARg_TRANS: Attagene TRANS-FACTORIAL HepG2 Assay for human Retinoic Acid Receptor gamma (RARg) (AID 2283009)
# In short: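 TRANS format measured activity of exogenous NR-GAL4 fusion (RARg) in transfected HepG2 liver cells after 24 h dosing. Induced reporter RNA was detected by RT-PCR/capillary electrophoresis fluorescence, analysed in the positive direction against DMSO.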
# [4] = biological target: human Thyroid Receptor alpha (THRa1), THRA (gene 7067) (UniProt P10827); assay: ATG_THRa1_TRANS: Attagene TRANS-FACTORIAL HepG2 Assay for human Thyroid Receptor alpha (THRa1) (AID 2283014)
# In short: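 Reporter transcript induction, read by capillary electrophoresis of 6-FAM-labelled RT-PCR products, reflects activity of a transfected THRa1-Gal4 fusion in HepG2 liver cells. Cells were dosed for 24 h; activity was fitted in the positive direction against DMSO.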
# [5] = biological target: human RAR-related Orphan Receptor beta (RORb), RORB (gene 6096) (UniProt Q92753); assay: ATG_RORb_TRANS: Attagene TRANS-FACTORIAL HepG2 Assay for human RAR-related Orphan Receptor beta (RORb) (AID 2283010)
# In short: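 Transfect HepG2 with multiple GAL4-UAS reporter transcription units; dose chemicals for 24 h; isolate RNA, reverse-transcribe and PCR-amplify reporter sequences; label, digest and resolve fragments by capillary electrophoresis; fit increases relative to DMSO.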
# [6] = biological target: human RAR-related Orphan Receptor gamma (RORg), RORC (gene 6097) (UniProt P51449); assay: ATG_RORg_TRANS: Attagene TRANS-FACTORIAL HepG2 Assay for human RAR-related Orphan Receptor gamma (RORg) (AID 2283011)
# In short: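 First, HepG2 liver cells were transfected with GAL4-UAS-driven reporter constructs and the RORg-Gal4 fusion. Next, they were treated with chemical for 24 h. Finally, reporter mRNA was quantified by RT-PCR and capillary electrophoresis, with upward activity fitted against DMSO.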
# [7] = biological target: Retinoic acid receptor RXR-alpha (Homo sapiens) (UniProt P19793); assay: ATG_RXRa_TRANS: Attagene TRANS-FACTORIAL HepG2 Assay for human Retinoid X Receptor alpha (RXRa) (AID 2283012)
# In short: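 Measures exogenous chimeric NR-GAL4 activity in transfected HepG2 liver cells after 24 h of dosing. Induced reporter mRNA was detected by RT-PCR with capillary electrophoresis, and gain of signal was analysed against DMSO.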
# [8] = biological target: human Retinoid X Receptor beta (RXRb), RXRB (gene 6257) (UniProt P28702); assay: ATG_RXRb_TRANS: Attagene TRANS-FACTORIAL HepG2 Assay for human Retinoid X Receptor beta (RXRb) (AID 2283013)
# In short: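 Chimeric receptor-Gal4 activity was assessed in transiently transfected human HepG2 cells after 24 h exposure. Transcripts from GAL4-UAS reporters were quantified by fluorescent RT-PCR and capillary electrophoresis, with DMSO as negative control and baseline.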
# [9] = biological target: human Vitamin D Receptor (VDR), VDR (gene 7421) (UniProt P11473); assay: ATG_VDR_TRANS: Attagene TRANS-FACTORIAL HepG2 Assay for human Vitamin D Receptor (VDR) (AID 2283022)
# In short: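 Steps: transfect HepG2 with GAL4-UAS-driven reporter constructs; dose compounds 24 h; isolate RNA, reverse-transcribe, PCR-amplify with 6-FAM-labelled primer extension and HpaI digestion; quantify fragments by capillary electrophoresis relative to DMSO.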
# [10] = biological target: Retinoic acid receptor alpha (Homo sapiens) (UniProt P10276); assay: ATG_RARa_TRANS: Attagene TRANS-FACTORIAL HepG2 Assay for human Retinoic Acid Receptor alpha (RARa) (AID 2283005)
# In short: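 Reporter transcripts, measured by RT-PCR with fluorescent labeling and capillary electrophoresis after 24 h dosing, reflect activity of an exogenous human RARa–GAL4 fusion in transiently transfected HepG2. Fitted for increase relative to DMSO.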
# Sequence of Peroxisome proliferator-activated receptor gamma (Homo sapiens) (P37231 whole entry, looked up, the tested form may be a part): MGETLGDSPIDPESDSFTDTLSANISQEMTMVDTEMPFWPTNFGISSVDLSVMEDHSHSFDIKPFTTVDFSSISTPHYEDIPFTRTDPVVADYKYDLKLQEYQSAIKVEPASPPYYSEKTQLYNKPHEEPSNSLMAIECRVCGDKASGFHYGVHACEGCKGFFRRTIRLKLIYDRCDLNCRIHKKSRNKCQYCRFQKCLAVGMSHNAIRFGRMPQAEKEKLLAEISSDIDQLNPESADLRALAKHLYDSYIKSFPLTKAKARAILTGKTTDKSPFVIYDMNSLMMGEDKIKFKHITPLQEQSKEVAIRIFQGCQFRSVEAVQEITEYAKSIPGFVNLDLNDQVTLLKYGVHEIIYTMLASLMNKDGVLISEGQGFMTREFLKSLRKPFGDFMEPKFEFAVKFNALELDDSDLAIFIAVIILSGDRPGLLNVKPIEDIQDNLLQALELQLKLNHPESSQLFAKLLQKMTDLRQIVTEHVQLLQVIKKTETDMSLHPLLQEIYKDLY
# Sequence of human Vitamin D Receptor (VDR), VDR (gene 7421) (P11473 whole entry, looked up, the tested form may be a part): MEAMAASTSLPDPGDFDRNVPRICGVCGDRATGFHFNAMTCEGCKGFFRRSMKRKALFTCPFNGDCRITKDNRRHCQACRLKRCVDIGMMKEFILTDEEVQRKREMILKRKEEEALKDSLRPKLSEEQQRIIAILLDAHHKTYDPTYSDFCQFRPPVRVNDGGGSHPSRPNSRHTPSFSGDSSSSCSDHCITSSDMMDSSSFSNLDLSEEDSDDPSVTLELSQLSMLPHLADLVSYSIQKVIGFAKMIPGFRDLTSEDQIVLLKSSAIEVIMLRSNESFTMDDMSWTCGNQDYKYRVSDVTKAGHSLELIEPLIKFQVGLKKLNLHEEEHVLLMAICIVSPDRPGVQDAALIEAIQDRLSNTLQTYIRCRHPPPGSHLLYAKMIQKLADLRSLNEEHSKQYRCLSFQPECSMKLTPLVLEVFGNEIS
# Sequence of Nuclear receptor subfamily 1 group I member 2 (Homo sapiens) (O75469 whole entry, looked up, the tested form may be a part): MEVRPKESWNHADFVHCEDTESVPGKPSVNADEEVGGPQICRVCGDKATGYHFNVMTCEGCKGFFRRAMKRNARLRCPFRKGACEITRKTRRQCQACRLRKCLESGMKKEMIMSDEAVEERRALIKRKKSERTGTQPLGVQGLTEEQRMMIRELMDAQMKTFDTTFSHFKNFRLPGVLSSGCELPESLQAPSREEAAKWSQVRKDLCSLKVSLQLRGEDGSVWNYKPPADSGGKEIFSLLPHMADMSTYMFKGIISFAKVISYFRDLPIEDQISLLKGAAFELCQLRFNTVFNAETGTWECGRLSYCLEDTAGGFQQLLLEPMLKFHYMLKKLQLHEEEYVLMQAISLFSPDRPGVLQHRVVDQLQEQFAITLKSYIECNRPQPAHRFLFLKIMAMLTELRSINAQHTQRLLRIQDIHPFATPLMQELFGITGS
# Sequence of Retinoic acid receptor alpha (Homo sapiens) (P10276 whole entry, looked up, the tested form may be a part): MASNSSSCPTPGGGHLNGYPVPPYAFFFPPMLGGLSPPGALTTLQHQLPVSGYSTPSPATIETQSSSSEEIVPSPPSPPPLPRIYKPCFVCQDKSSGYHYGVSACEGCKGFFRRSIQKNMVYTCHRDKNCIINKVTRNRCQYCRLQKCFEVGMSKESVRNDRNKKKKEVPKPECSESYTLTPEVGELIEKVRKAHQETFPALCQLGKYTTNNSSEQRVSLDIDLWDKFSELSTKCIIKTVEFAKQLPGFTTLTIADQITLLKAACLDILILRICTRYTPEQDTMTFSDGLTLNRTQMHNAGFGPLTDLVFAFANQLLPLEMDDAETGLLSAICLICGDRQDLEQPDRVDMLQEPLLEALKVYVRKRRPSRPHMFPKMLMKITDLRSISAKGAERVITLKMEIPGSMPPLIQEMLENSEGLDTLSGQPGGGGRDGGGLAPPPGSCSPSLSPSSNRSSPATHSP
# Sequence of human Retinoic Acid Receptor gamma (RARg), RARG (gene 5916) (P13631 whole entry, looked up, the tested form may be a part): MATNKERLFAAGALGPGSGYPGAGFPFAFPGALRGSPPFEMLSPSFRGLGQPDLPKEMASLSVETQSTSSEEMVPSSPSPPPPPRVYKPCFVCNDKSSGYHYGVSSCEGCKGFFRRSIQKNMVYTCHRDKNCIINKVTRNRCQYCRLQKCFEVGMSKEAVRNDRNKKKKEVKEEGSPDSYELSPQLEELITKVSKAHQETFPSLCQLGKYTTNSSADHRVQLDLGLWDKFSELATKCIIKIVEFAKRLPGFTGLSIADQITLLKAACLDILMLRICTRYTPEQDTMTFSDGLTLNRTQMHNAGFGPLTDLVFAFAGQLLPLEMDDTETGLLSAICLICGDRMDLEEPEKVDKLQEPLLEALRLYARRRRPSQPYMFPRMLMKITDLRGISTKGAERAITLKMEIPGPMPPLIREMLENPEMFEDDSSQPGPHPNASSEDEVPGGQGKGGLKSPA
# Sequence of human RAR-related Orphan Receptor gamma (RORg), RORC (gene 6097) (P51449 whole entry, looked up, the tested form may be a part): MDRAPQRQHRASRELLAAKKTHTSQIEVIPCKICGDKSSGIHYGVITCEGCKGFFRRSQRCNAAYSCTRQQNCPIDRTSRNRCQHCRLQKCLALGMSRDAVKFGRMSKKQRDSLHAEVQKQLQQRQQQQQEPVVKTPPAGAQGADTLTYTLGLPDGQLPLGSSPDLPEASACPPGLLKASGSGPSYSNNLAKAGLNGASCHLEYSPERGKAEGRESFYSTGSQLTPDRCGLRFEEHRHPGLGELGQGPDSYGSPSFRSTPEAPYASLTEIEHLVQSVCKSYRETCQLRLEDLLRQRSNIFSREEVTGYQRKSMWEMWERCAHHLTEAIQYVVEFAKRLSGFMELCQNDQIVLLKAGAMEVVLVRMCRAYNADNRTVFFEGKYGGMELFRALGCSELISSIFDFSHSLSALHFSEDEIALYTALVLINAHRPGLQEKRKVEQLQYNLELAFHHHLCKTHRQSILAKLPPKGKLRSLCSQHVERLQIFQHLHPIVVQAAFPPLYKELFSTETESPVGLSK
# Sequence of human RAR-related Orphan Receptor beta (RORb), RORB (gene 6096) (Q92753 whole entry, looked up, the tested form may be a part): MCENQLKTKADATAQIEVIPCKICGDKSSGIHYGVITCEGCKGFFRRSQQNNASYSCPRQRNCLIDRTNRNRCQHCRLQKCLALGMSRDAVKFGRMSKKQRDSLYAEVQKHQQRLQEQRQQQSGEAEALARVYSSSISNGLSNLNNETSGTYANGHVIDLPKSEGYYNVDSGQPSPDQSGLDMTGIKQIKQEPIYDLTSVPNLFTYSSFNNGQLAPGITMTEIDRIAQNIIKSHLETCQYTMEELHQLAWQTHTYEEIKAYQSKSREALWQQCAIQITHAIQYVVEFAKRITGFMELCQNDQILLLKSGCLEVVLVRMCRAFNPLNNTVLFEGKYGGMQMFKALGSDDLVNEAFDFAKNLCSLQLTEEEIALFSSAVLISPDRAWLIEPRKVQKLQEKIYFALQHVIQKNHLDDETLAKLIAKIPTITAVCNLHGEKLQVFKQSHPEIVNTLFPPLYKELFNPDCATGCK
# Sequence of Retinoic acid receptor RXR-alpha (Homo sapiens) (P19793 whole entry, looked up, the tested form may be a part): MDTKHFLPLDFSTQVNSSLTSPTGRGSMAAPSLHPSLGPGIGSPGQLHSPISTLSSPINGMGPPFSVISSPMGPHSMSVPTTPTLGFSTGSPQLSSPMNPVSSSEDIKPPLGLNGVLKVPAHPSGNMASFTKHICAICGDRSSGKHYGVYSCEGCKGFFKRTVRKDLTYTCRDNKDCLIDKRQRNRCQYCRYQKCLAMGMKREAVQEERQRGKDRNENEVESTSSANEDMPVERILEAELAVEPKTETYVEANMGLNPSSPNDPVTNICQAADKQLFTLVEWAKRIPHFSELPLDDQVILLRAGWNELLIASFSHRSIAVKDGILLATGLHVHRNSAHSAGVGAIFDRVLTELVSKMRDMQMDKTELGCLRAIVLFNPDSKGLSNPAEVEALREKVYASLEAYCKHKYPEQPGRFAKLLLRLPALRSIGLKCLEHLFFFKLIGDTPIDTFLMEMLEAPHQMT
# Sequence of human Thyroid Receptor alpha (THRa1), THRA (gene 7067) (P10827 whole entry, looked up, the tested form may be a part): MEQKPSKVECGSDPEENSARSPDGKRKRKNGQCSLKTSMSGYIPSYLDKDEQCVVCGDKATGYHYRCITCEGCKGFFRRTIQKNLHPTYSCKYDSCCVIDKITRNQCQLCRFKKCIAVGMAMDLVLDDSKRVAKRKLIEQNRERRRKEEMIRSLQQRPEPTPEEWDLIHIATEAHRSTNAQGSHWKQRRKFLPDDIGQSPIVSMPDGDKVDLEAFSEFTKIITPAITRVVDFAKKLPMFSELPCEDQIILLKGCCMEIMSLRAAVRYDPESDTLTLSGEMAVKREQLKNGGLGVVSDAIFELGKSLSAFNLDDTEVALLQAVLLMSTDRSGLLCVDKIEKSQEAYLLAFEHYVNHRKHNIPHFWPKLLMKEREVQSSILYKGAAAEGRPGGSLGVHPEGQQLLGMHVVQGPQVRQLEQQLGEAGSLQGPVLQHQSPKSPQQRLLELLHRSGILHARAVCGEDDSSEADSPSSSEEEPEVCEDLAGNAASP
# Sequence of human Retinoid X Receptor beta (RXRb), RXRB (gene 6257) (P28702 whole entry, looked up, the tested form may be a part): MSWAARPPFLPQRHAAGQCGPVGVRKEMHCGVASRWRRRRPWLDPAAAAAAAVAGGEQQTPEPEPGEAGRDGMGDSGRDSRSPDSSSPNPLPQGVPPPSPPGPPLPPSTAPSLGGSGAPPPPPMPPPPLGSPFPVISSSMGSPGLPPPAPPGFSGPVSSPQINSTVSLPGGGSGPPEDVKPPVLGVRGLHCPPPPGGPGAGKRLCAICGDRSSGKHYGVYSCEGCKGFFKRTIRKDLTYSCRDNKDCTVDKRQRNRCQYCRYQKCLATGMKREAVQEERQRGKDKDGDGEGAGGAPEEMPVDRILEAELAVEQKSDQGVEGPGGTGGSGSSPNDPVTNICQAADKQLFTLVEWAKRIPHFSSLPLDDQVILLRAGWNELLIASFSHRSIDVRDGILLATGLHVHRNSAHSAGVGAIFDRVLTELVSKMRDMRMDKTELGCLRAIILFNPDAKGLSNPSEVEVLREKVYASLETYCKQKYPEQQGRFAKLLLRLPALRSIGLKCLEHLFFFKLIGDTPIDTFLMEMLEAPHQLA
compound,measurement,setting,value
COc1ccccc1NC(=O)c1cc2ccccc2cc1O,AC50,[1],8.06 µM (active)
same,AC50,[2],1.23 µM (active)
same,outcome,[3],inactive
same,AC50,[4],21.7 µM (active)
FC(F)=C(F)C(F)(F)C(F)(F)C(F)(F)C(F)F,outcome,[1],inactive
same,outcome,[2],inactive
same,outcome,[5],inactive
same,outcome,[6],inactive
same,outcome,[7],inactive
CCCCc1ccc2ccccc2c1S(=O)(=O)O,AC50,[1],45.4 µM (active)
same,AC50,[2],2.67 µM (active)
same,outcome,[3],inactive
same,outcome,[5],inactive
same,outcome,[6],inactive
same,AC50,[8],77.1 µM (active)
same,outcome,[9],inactive
OCC1CCC(CO)CC1 (stereo not drawn),outcome,[10],inactive
same,outcome,[1],inactive
same,outcome,[3],inactive
same,outcome,[9],inactive
CCOCCOCC,outcome,[1],inactive
same,outcome,[2],inactive
same,outcome,[5],inactive
same,outcome,[6],inactive
same,outcome,[9],inactive
CCO[Si](C)(C)OCC,outcome,[10],inactive
same,outcome,[2],inactive
same,outcome,[9],inactive
O=C(F)C(F)(F)C(F)(F)C(F)(F)C(=O)F,outcome,[10],inactive
same,outcome,[2],inactive
same,outcome,[6],inactive
same,outcome,[7],inactive
same,outcome,[9],inactive
